Experimental data as given in PubChem BioAssay AID1159580 (chemical genetic matrix, 2015).
Among all 5,500 compounds or so, about 2,000 (36%) were called active. Roughly 18% stayed inconclusive and do not appear here. Rule as the data show it: active = normalized growth mostly below about 0.91 (no sharp cut-off); inconclusive = no clear call, values can overlap the other calls; inactive = mostly above about 0.92. Some of the results follow.

Assay: chemical genetic growth profiling, strain panel (AID 1159580);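 also: tested at 20 µM; growth read once vehicle control cultures reached saturation at 30 °C; 1 = growth at the plate median or of vehicle wells; lower values mean less growth of the strain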
Details: growth OD

Measured: normalized growth

CC(N)CCCC(C)(C)O (centres undefined)
inactive: S. cerevisiae deletion strains, locus YJR066W, strain TOR1, hits give low values 1.01 | S. cerevisiae deletion strains, locus YKL009W, strain mrt4, hits give low values 0.985 | S. cerevisiae deletion strains, locus YKL068W, hits give low values 0.995 | S. cerevisiae deletion strains, locus YKL085W, strain MDH1 (second series), hits give low values 0.995 | S. cerevisiae deletion strains, locus YKL085W, strain MDH1, hits give low values 0.995 | S. cerevisiae deletion strains, locus YKL160W, strain elf1, hits give low values 0.991 | S. cerevisiae deletion strains, locus YKL190W, strain CNB1, hits give low values 0.995 | S. cerevisiae deletion strains, locus YKR001C, strain vps1, hits give low values 0.99 | S. cerevisiae deletion strains, locus YKR026C, strain gcn3, hits give low values 0.956 | S. cerevisiae deletion strains, locus YKR091W, strain srl3, hits give low values 0.977 | S. cerevisiae deletion strains, locus YLL001W, strain dnm1, hits give low values 0.974 | S. cerevisiae deletion strains, locus YLL026W, hits give low values 0.979 | S. cerevisiae deletion strains, locus YLL041C, strain sdh2, hits give low values 0.968 | S. cerevisiae deletion strains, locus YLR027C, strain aat2, hits give low values 0.99 | S. cerevisiae deletion strains, locus YLR039C, strain RIC1, hits give low values 1.01 | S. cerevisiae deletion strains, locus YLR058C, strain SHM2, hits give low values 1.01 | S. cerevisiae deletion strains, locus YLR102C, strain apc9, hits give low values 1.01 | S. cerevisiae deletion strains, locus YLR113W, strain HOG1, hits give low values 0.988 | S. cerevisiae deletion strains, locus YLR221C, strain rsa3, hits give low values 0.982 | S. cerevisiae deletion strains, locus YLR258W, strain gsy2, hits give low values 0.982 | S. cerevisiae deletion strains, locus YLR262C, strain YPT6 (second series), hits give low values 0.995 | S. cerevisiae deletion strains, locus YLR262C, strain YPT6, hits give low values 1.03 | S. cerevisiae deletion strains, locus YLR268W, strain sec22, hits give low values 0.999 | S. cerevisiae deletion strains, locus YLR320W, strain mms22, hits give low values 1.01 | S. cerevisiae deletion strains, locus YLR330W, strain CHS5, hits give low values 1.01 | S. cerevisiae deletion strains, locus YLR342W, strain FKS1 (second series), hits give low values 1.04 | S. cerevisiae deletion strains, locus YLR342W, strain FKS1, hits give low values 0.982 | S. cerevisiae deletion strains, locus YLR357W, strain rsc2, hits give low values 0.981 | S. cerevisiae deletion strains, locus YLR370C, strain arc18, hits give low values 0.988 | S. cerevisiae deletion strains, locus YLR371W, strain rom2, hits give low values 0.991 | S. cerevisiae deletion strains, locus YLR384C, strain iki3, hits give low values 0.985 | S. cerevisiae deletion strains, locus YLR418C, strain cdc73, hits give low values 1.05 | S. cerevisiae deletion strains, locus YML016C, strain PPZ1, hits give low values 1 | S. cerevisiae deletion strains, locus YML032C, strain rad52, hits give low values 0.986 | S. cerevisiae deletion strains, locus YML120C, strain ndi1, hits give low values 0.981 | S. cerevisiae deletion strains, locus YML124C, strain tub3, hits give low values 1.01 | S. cerevisiae deletion strains, locus YMR058W, strain fet3, hits give low values 0.974 | S. cerevisiae deletion strains, locus YMR078C, strain ctf18, hits give low values 1.01 | S. cerevisiae deletion strains, locus YMR125W, strain sto1, hits give low values 0.957 | S. cerevisiae deletion strains, locus YMR129W, hits give low values 0.978 | S. cerevisiae deletion strains, locus YMR205C, strain PFK2, hits give low values 1.01 | S. cerevisiae deletion strains, locus YMR223W, strain ubp8, hits give low values 1.02 | S. cerevisiae deletion strains, locus YMR231W, strain pep5, hits give low values 0.983 | S. cerevisiae deletion strains, locus YMR263W, strain SAP30, hits give low values 0.984 | S. cerevisiae deletion strains, locus YMR307W, strain GAS1, hits give low values 1.06 | S. cerevisiae deletion strains, locus YNL067W, strain RPL9B, hits give low values 0.973 | S. cerevisiae deletion strains, locus YNL071W, strain lat1, hits give low values 0.987 | S. cerevisiae deletion strains, locus YNL183C, strain NPR1, hits give low values 1.03 | S. cerevisiae deletion strains, locus YNL209W, strain ssb2, hits give low values 0.976 | S. cerevisiae deletion strains, locus YNL233W, strain BNI4, hits give low values 0.97 | S. cerevisiae deletion strains, locus YNL248C, strain rpa49, hits give low values 0.965 | S. cerevisiae deletion strains, locus YNL250W, strain rad50, hits give low values 0.996 | S. cerevisiae deletion strains, locus YNL271C, strain bni1, hits give low values 1.01 | S. cerevisiae deletion strains, locus YNL298W, strain CLA4, hits give low values 0.999 | S. cerevisiae deletion strains, locus YNL307C, strain MCK1, hits give low values 1.01 | S. cerevisiae deletion strains, locus YNL322C, strain KRE1 (second series), hits give low values 0.972 | S. cerevisiae deletion strains, locus YNR049C, strain mso1, hits give low values 0.965 | S. cerevisiae deletion strains, locus YNR052C, strain pop2, hits give low values 1 | S. cerevisiae deletion strains, locus YOL006C, strain TOP1, hits give low values 0.947 | S. cerevisiae deletion strains, locus YOL012C, strain htz1 0.693 | S. cerevisiae deletion strains, locus YOL147C, strain pex11, hits give low values 1 | S. cerevisiae deletion strains, locus YOR001W, strain rrp6, hits give low values 0.961 | S. cerevisiae deletion strains, locus YOR061W, strain CKA2, hits give low values 1 | S. cerevisiae deletion strains, locus YOR069W, strain VPS5, hits give low values 1.01 | S. cerevisiae deletion strains, locus YOR070C, strain gyp1, hits give low values 0.992 | S. cerevisiae deletion strains, locus YOR080W, strain dia2, hits give low values 0.98 | S. cerevisiae deletion strains, locus YOR083W, strain WHI5, hits give low values 0.979 | S. cerevisiae deletion strains, locus YOR106W, strain vam3, hits give low values 0.978 | S. cerevisiae deletion strains, locus YOR136W, strain idh2, hits give low values 0.991 | S. cerevisiae deletion strains, locus YOR144C, strain elg1, hits give low values 0.995 | S. cerevisiae deletion strains, locus YOR184W, strain ser1, hits give low values 0.999 | S. cerevisiae deletion strains, locus YOR231W, strain MKK1, hits give low values 1.03 | S. cerevisiae deletion strains, locus YOR265W, strain rbl2, hits give low values 0.982 | S. cerevisiae deletion strains, locus YOR270C, strain vph1, hits give low values 0.989 | S. cerevisiae deletion strains, locus YOR290C, strain snf2, hits give low values 0.94 | S. cerevisiae deletion strains, locus YOR316C, strain cot1, hits give low values 1 | S. cerevisiae deletion strains, locus YPL051W, strain arl3, hits give low values 0.979 | S. cerevisiae deletion strains, locus YPL055C, strain LGE1, hits give low values 0.915 | S. cerevisiae deletion strains, locus YPL078C, strain atp4, hits give low values 0.975 | S. cerevisiae deletion strains, locus YPL106C, strain sse1, hits give low values 0.951 | S. cerevisiae deletion strains, locus YPL240C, strain hsp82, hits give low values 0.966 | S. cerevisiae deletion strains, locus YPL241C, strain CIN2, hits give low values 1 | S. cerevisiae deletion strains, locus YPL256C, strain CLN2, hits give low values 1.1 | S. cerevisiae deletion strains, locus YPR119W, strain clb2, hits give low values 0.997 | S. cerevisiae deletion strains, locus YPR141C, strain kar3, hits give low values 1 | S. cerevisiae deletion strains, locus YPR163C, strain tif3, hits give low values 1 | S. cerevisiae deletion strains, locus YPR167C, strain met16, hits give low values 1.01 | S. cerevisiae deletion strains, strain wtn01, hits give low values 1 | S. cerevisiae strains, strain wild type, hits give low values 1
